Shown are actives, neighbours in structure and some others; about 28% of the full set was active somewhere.
Mac1 fbg enh: CD11b/CD18-fibrinogen binding enhancement. AID 1499. 0.07% of 93,000 active. P05107+P11215. K562 CD11b/CD18 adhesion to fibrinogen, ATPlite luminescence. activation, % at 10 µM;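 active = 10 µM primary screen giving 50% or more activity, confirmed by 40% or more on retest at that dose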
CYP2C19 inh: human CYP2C19 inhibition; CYP2C19 Supersomes, luciferin-H EGE luminescence, 30 min; 21% of 96,000 active; P33261; inhibition, % at 5 µM;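 active = CYP2C19 inhibition above a set limit at 5 µM in the primary screen, cut at about 50% in these data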;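 also: plate controls were negative control wells for no effect and 2.5 mM tranylcypromine positive control for full effect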
Target sequence (P33261 whole entry, looked up): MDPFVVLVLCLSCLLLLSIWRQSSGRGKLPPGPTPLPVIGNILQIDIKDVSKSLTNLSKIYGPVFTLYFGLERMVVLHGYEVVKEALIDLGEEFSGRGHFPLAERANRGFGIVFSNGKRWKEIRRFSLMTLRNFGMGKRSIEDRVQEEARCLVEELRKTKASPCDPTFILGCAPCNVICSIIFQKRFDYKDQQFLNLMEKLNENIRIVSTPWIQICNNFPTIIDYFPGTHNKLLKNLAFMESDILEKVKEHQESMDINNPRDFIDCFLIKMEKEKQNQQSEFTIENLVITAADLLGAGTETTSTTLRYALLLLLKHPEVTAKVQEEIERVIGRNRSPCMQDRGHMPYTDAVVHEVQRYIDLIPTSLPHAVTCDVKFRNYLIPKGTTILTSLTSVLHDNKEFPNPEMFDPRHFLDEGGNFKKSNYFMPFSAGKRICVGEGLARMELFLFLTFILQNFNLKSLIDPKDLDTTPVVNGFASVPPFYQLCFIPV
CD11b adhes inh: blocks human CD11b/CD18 adhesion to fibrinogen. inhibition, % at 10 µM. P05107+P11215. 0.54% of 93,000 active. K562 CD11b/CD18 adhesion to fibrinogen, ATPlite luminescence; Mn2+ added to activate the integrin;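 active = primary inhibition of 50% or more at 10 µM, then 40% or more on retest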
CYP2C9 activ: CYP2C9 (human) activation | recombinant CYP2C9, luciferin-H conversion, luminescence; hits give high values; factor 1 = untreated enzyme, 0 = blocked | activation factor at 5 µM | P11712 | 1.4% of 96,000 active;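 active = activation factor of 2 or more for CYP2C9 at a 5 µM dose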;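 also: 0 = sulfaphenazole-blocked wells and 1 = vehicle-only wells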
CYP2C19 activ: activators of human cytochrome P450 2C19. recombinant CYP2C19, luciferin-H EGE luminescence; hits give high values; 0 = fully inhibited enzyme, 1 = untreated enzyme. activation factor at 5 µM. 96,000 tested, under 10 active. P33261;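 active = activation factor of at least 2 at 5 µM in the primary screen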;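 also: 0 = wells with 2.5 mM tranylcypromine and 1 = vehicle-only wells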
CYP2C9 inhib: human CYP2C9 inhibition; P11712; CYP2C9 Supersomes, luciferin-H conversion, luminescence; inhibition, % at 5 µM; 20% of 96,000 active; AID 777;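 active = blocking of liver enzyme CYP2C9 beyond about 50% at 5 µM, limit read from the data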
Active calls of the source: *; / = no result shown.

SMILES | Mac1 fbg enh | CYP2C19 inh | CD11b adhes inh | CYP2C9 activ | CYP2C19 activ | CYP2C9 inhib
COC(=O)C(Cc1c[nH]c2ccccc12)NC(=O)CNC(C)=O (centres undefined) | -1.8 | 12.7 | 6.5 | 1 | 0.9 | -2.6
Cc1ccccc1OCc1nnc(SCc2cc(=O)[nH]c3ccccc23)o1 | 1.9 | 4.6 | -2.0 | 0.9 | 1 | 13.7
O=C(O)CCc1ccc(-c2ccccc2)n1NC(=O)c1sc2ccccc2c1Cl | 0.4 | -11.1 | 1.5 | 0.8 | 1.1 | 23.6
CCCN(S(=O)(=O)c1ccc(OCC)cc1)S(=O)(=O)c1cccs1 | 2.3 | 29.9 | -8.3 | 0.6 | 0.7 | 41.4
CCCCn1nc2cc(C(=O)NCc3ccccc3OC)ccc2c1OCC | 0.3 | 46.9 | -7.2 | 0.4 | 0.5 | 56.0*
CNc1nc(N2CCc3ccccc32)ncc1F | -6.5 | 81.6* | -12.5 | 0.8 | 0.2 | 24.4
O=C(CSc1cn(Cc2ccccc2)c2ccccc12)Nc1nccs1 | 3.1 | 95.9* | 8.7 | 0 | 0 | 98.7*
CCOc1ccc(Nc2cc(=O)n(C)c(=O)n2C)cc1 | 2.0 | 5.0 | -14.8 | 0.9 | 0.9 | 11.9
Cc1ccc2cccc(Oc3nnnn3-c3ccccc3)c2n1 | 0.7 | 94.8* | 6.9 | 1 | 0.1 | 1.2
COCCn1nnnc1CN1CCN(c2cccc(C(F)(F)F)c2)CC1 | -2.6 | 78.0* | -8.2 | 0.5 | 0.2 | 46.5
O=C(CCc1ccc(CCC(=O)c2cccs2)s1)c1cccs1 | -2.8 | 89.4* | 39.7 | 0.1 | 0.1 | 92.7*
CC(C)(C)c1cc(Cc2ccccc2)[nH]n1 | -0.6 | 81.7* | -8.8 | 0.7 | 0.2 | 30.6
Cc1ccccc1CSc1n[nH]c(NS(=O)(=O)c2ccccc2)n1 | 2.0 | 36.4 | 3.7 | 0.8 | 0.6 | 18.1
CCOc1ccc(C2/C(=C(/O)c3ccc(Cl)cc3)C(=O)C(=O)N2CCCN(C)C)cc1OC (centres undefined) | 1.3 | -26.3 | -12.1 | 1.3 | 1.3 | -30.4
O=C1COc2ccc3ccccc3c2CN1 | -0.5 | 5.3 | 4.6 | 1 | 0.9 | -3.6
O=C(CCCSc1nc2ccccc2[nH]1)NCc1ccccc1Cl | 1.3 | / | 2.0 | / | / | /
CCOc1ccc(N(CC(=O)NC2CCCC2)S(=O)(=O)c2c(C)[nH]c(=O)[nH]c2=O)cc1 | 2.6 | -5.9 | 1.5 | 0.7 | 1.1 | 32.7
COc1cccc(C(=O)O/N=C(\N)c2ccncc2)c1OC | 7.4 | / | 2.7 | / | / | /
ON1C(c2ccccc2C(F)(F)F)N(O)[C@H]2CCCC[C@H]21 (some centres undefined) | -1.2 | 23.9 | 15.6 | 1 | 0.8 | -2.1
Cc1cc2c(c(=O)o1)C(CC(C)C)C(C#N)=C(N)O2 (centres undefined) | -4.7 | 24.1 | -1.9 | 0.4 | 0.8 | 63.0*
CCCS(=O)(=O)NCCc1cc2c(OC)ccc(OC)c2[nH]c1=O | / | 13.2 | / | 1.1 | 0.9 | -12.5
O=C1C2C3CCCC3=C3CCCC3C2C(=O)N1c1ccccc1 (centres undefined) | 0.0 | 32.8 | 1.2 | 0.7 | 0.7 | 35.0
COc1ccc(CCC(=O)N2CCc3ccccc32)cc1 | -2.3 | 59.7* | 9.2 | 1 | 0.4 | -2.3
CCN(CC)CCNC(=O)CCc1n[nH]c(=O)c2ccccc12 | -3.3 | 3.6 | -9.0 | 1 | 1 | 4.8
COc1ccccc1Nc1ncnc2ccc(C)cc12 | -3.7 | -8.9 | 4.4 | 1 | 1.1 | -4.7
SMILES | Mac1 fbg enh | CYP2C19 inh | CD11b adhes inh | CYP2C9 activ | CYP2C19 activ | CYP2C9 inhib
CCCn1nc2cc(C(=O)NCc3ccc(C)cc3)ccc2c1OC | / | 2.6 | / | 0.9 | 1 | 7.0
Cc1[nH]n(-c2cccc(Cl)c2)c(=O)c1-c1ccccc1 | -1.6 | 5.3 | 13.8 | 0.8 | 0.9 | 23.1
COc1cc(/C=N/NC(=O)COc2ccccc2C)ccc1OC(=O)c1cccs1 | 2.9 | 22.4 | 6.1 | 0.7 | 0.8 | 26.6
c1cnc2c(SCc3ccc(-c4nnco4)cc3)cccc2c1 | -1.7 | 86.2* | 4.2 | 0.4 | 0.1 | 61.8*
COc1ccc(CCNC(=O)CSc2nc3ccccc3o2)cc1 | -3.1 | 92.2* | -7.9 | 0 | 0.1 | 98.6*
Cc1ccc2c(c1)C(O)(CC(=O)c1ccc3c(c1)OCO3)C(=O)N2 (centres undefined) | -1.7 | 58.4* | -26.4 | 0.8 | 0.4 | 21.6
Cc1ccc(/C=N/NC(=O)CC(=O)NCc2cccnc2)cc1 | -1.9 | / | -10.0 | / | / | /
O=C(CN1CCN(c2ccccn2)CC1)NC1CCCC1 | 0.1 | 6.0 | -12.1 | 0.8 | 0.9 | 21.0
Cc1cccc(C)c1NC(=O)CSc1nnc(NC(=O)CN2CCOCC2)s1 | / | 20.3 | / | 1 | 0.8 | 0.8
Cc1ccccc1-n1nc2c(c1NC(=O)COc1ccc(Cl)cc1)CS(=O)C2 (centres undefined) | -0.9 | 100.2* | 6.9 | 0.8 | 0 | 21.6
O=C(NCc1ccco1)C(c1cccnc1)N(C(=O)Cn1nnc2ccccc21)c1ccc(F)cc1 (centres undefined) | -3.1 | 11.8 | -11.7 | 1 | 0.9 | 2.4
O=C(NCCc1nc2ccccc2[nH]1)c1ccc(F)cc1 | 3.2 | 88.3* | -25.9 | 0.5 | 0.1 | 51.2*
Cc1ccc(S(=O)(=O)N2CCOCC2)cc1N/N=C(\C#N)c1nc2ccccc2[nH]1 | -1.6 | / | 34.1 | / | / | /
CCOC(=O)c1c(N)sc2c1CCCC2 | -4.7 | 8.2 | 9.4 | 1.1 | 0.9 | -5.3
O=C(CCCCCN1C(=O)c2ccccc2C1=O)NCCc1nc2ccccc2[nH]1 | -2.9 | 94.7* | -17.0 | 0.1 | 0.1 | 91.3*
c1csc(-c2cnc3n2CCCC3)c1 | -2.6 | 39.8 | -3.9 | 1.4 | 0.6 | -44.4
O=C(CNS(=O)(=O)c1ccc(Br)s1)NCC1COc2ccccc2O1 (centres undefined) | 1.2 | 22.5 | -8.6 | 0.4 | 0.8 | 64.0*
Cc1cc(C)c(OCCCCCNCCO)c(C)c1 | -2.0 | 24.3 | 4.6 | 0.1 | 0.8 | 86.9*
O=C(OCn1ncc(Br)c(Br)c1=O)c1ccc(F)cc1 | -2.8 | 88.7* | 1.6 | 0.7 | 0.1 | 28.1
Nc1cc(=O)nc(SCC(=O)Nc2cccc3ccccc23)n1CCc1ccccc1 | / | 35.9 | / | 1.2 | 0.6 | -19.4
Cc1ccccc1-c1nnc(SCC(=O)Nc2ccc(Cl)cc2)n1N | 0.7 | 54.1* | 4.6 | 0.3 | 0.5 | 70.1*
CCC1CCCCN1C(=O)COC(=O)c1ccc(S(=O)(=O)N2CCOCC2)cc1 (centres undefined) | -3.8 | -0.7 | 3.0 | 1 | 1 | 1.4
